Experimental data: the supplement of paper PMC8728848
This excerpt belongs to a sample that is enriched for the strongest signals.

Legend:
Assay in all cases: glycan array binding signal (z-score within array); higher = stronger binding
Details in all cases: glycan notation: IUPAC condensed, linker removed
[1] = molecular target: Fuc(a1-2)Gal(b1-3)GalNAc(a1-3)[Fuc(a1-2)]Gal(b1-4)Glc
In short: (§1)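 Glycan array data were curated from 3228 arrays in the Consortium for Functional Glycomics database and kept only where the protein sequence was available. Glycan names were converted to IUPAC-condensed notation, and columns mapping to the same glycan were averaged. The binding signal is a within-array Z-score, averaged across arrays of the same protein sequence at different concentrations or buffers and across linkers. Negative Z-scores can be read as non-binding.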

[2] = molecular target: Fuc(a1-2)Gal(b1-3)GlcNAc(b1-3)[Fuc(a1-2)Gal(b1-3)GlcNAc(b1-6)]GalNAc
In short: as §1

[3] = molecular target: Fuc(a1-2)Gal(b1-4)Fuc(a1-3)]GlcNAc(b1-2)Man(a1-3)[Fuc(a1-2)Gal(b1-4)[Fuc(a1-3)]GlcNAc(b1-2)Man(a1-6)]Man(b1-4)GlcNAc(b1-4)GlcNAc
In short: as §1

[4] = molecular target: Fuc(a1-2)Gal(b1-4)GlcNAc(b1-2)Man(a1-3)[Fuc(a1-2)Gal(b1-4)GlcNAc(b1-2)Man(a1-6)]Man(b1-4)GlcNAc(b1-4)GlcNAc
In short: as §1

[5] = molecular target: Fuc(a1-2)Gal(b1-4)GlcNAc(b1-2)Man(a1-3)[Fuc(a1-2)Gal(b1-4)GlcNAc(b1-2)Man(a1-6)]Man(b1-4)GlcNAc(b1-4)[Fuc(a1-6)]GlcNAc
In short: as §1

[6] = molecular target: Fuc(a1-2)Gal(b1-4)GlcNAc(b1-3)Gal(b1-4)GlcNAc(b1-2)Man(a1-3)[Fuc(a1-2)Gal(b1-4)GlcNAc(b1-3)Gal(b1-4)GlcNAc(b1-2)Man(a1-6)]Man(b1-4)GlcNAc(b1-4)GlcNAc
In short: as §1

[7] = molecular target: Fuc(a1-2)Gal(b1-4)GlcNAc(b1-6)GalNAc
In short: as §1

[8] = molecular target: Fuc(a1-2)[Gal(a1-4)]Gal(b1-4)GlcNAc
In short: as §1

[9] = molecular target: Fuc(a1-2)[GalNAc(a1-3)]Gal(b1-3)GlcNAc
In short: as §1

[10] = molecular target: Fuc(a1-2)[GalNAc(a1-3)]Gal(b1-4)[Fuc(a1-3)]GlcNAc
In short: as §1

[11] = molecular target: Fuc(a1-2)[GalNAc(a1-4)]Gal(b1-4)GlcNAc
In short: as §1

[12] = molecular target: Fuc(b1-3)GlcNAc
In short: as §1

[13] = molecular target: Gal(a1-3)Gal(b1-3)GlcNAc(b1-3)GalNAc
In short: as §1

[14] = molecular target: Gal(a1-3)Gal(b1-4)Glc
In short: as §1

[15] = molecular target: Gal(a1-3)GalNAc
In short: as §1

[16] = molecular target: Gal(b1-3)GalNAc(b1-3)Gal
In short: as §1

[17] = molecular target: Gal(b1-3)[Fuc(a1-4)]GlcNAc(b1-6)GalNAc
In short: as §1

[18] = molecular target: Gal(b1-3)[GlcNAc(b1-6)]GalNAc
In short: as §1

[19] = molecular target: Gal(b1-4)GlcNAc
In short: as §1

[20] = molecular target: Gal(b1-4)GlcNAc(b1-2)Man(a1-3)[Gal(b1-4)GlcNAc(b1-2)Man(a1-6)][Gal(b1-4)GlcNAc(b1-4)]Man(b1-4)GlcNAc(b1-4)[Fuc(a1-6)]GlcNAc
In short: as §1

[21] = molecular target: Gal(b1-4)GlcNAc(b1-3)Gal(b1-4)GlcNAc(b1-3)Gal(b1-4)GlcNAc(b1-2)Man(a1-3)[Gal(b1-4)GlcNAc(b1-3)Gal(b1-4)GlcNAc(b1-3)Gal(b1-4)GlcNAc(b1-2)Man(a1-6)]Man(b1-4)GlcNAc(b1-4)[Fuc(a1-6)]GlcNAc
In short: as §1

[22] = molecular target: Gal(b1-4)GlcNAc(b1-3)Gal(b1-4)GlcNAc(b1-3)Gal(b1-4)GlcNAc(b1-3)Gal(b1-4)GlcNAc(b1-2)Man(a1-3)[Gal(b1-4)GlcNAc(b1-3)Gal(b1-4)GlcNAc(b1-3)Gal(b1-4)GlcNAc(b1-3)Gal(b1-4)GlcNAc(b1-2)Man(a1-6)]Man(b1-4)GlcNAc(b1-4)GlcNAc
In short: as §1

[23] = molecular target: Gal(b1-4)GlcNAc(b1-3)Gal(b1-4)GlcNAc(b1-3)Gal(b1-4)GlcNAc(b1-3)Gal(b1-4)GlcNAc(b1-2)Man(a1-3)[Gal(b1-4)GlcNAc(b1-3)Gal(b1-4)GlcNAc(b1-3)Gal(b1-4)GlcNAc(b1-3)Gal(b1-4)GlcNAc(b1-2)Man(a1-6)]Man(b1-4)GlcNAc(b1-4)[Fuc(a1-6)]GlcNAc
In short: as §1

[24] = molecular target: Gal(b1-4)GlcNAc(b1-3)Gal(b1-4)GlcNAc(b1-3)Gal(b1-4)GlcNAc(b1-3)Gal(b1-4)GlcNAc(b1-2)[Gal(b1-4)GlcNAc(b1-3)Gal(b1-4)GlcNAc(b1-3)Gal(b1-4)GlcNAc(b1-3)Gal(b1-4)GlcNAc(b1-6)]Man(a1-6)[Gal(b1-4)GlcNAc(b1-3)Gal(b1-4)GlcNAc(b1-3)Gal(b1-4)GlcNAc(b1-3)Gal(b1-4)GlcNAc(b1-2)Man(a1-3)]Man(b1-4)GlcNAc(b1-4)[Fuc(a1-6)]GlcNAc
In short: as §1

[25] = molecular target: Gal(b1-4)GlcNAc(b1-3)Gal(b1-4)GlcNAc(b1-3)Gal(b1-4)GlcNAc(b1-3)Gal(b1-4)GlcNAc(b1-3)Gal(b1-4)GlcNAc(b1-2)Man(a1-3)[Gal(b1-4)GlcNAc(b1-3)Gal(b1-4)GlcNAc(b1-3)Gal(b1-4)GlcNAc(b1-3)Gal(b1-4)GlcNAc(b1-3)Gal(b1-4)GlcNAc(b1-2)Man(a1-6)]Man(b1-4)GlcNAc(b1-4)GlcNAc
In short: as §1

B1: DrGal3 (Danio rerio) (protein)
chain: MDLSDALDAPPQQNNQQAGGPVWPGQPANPVWPGQPANPTWPGQPNQPAWPGQPNQQWPGQPGQPTAPGWPGPAPQTGPYGAPGQAPQVLTVPLDFPLQNGAYNKMLITINGEVKPNAKQFTVNLRRGNDIAFHINPRFSEGGKPVIVRNSMIGNNWGREERELPSFPFVPGKPFEMKILITDTEYKVAVNKSHLLEFKHRVFELNQITGLSIYNDVTLSTVNVETLQ
glycan array binding signal (z-score) [1]: -0.254
glycan array binding signal (z-score) [2]: -0.164
glycan array binding signal (z-score) [3]: -0.125
glycan array binding signal (z-score) [4]: -0.218
glycan array binding signal (z-score) [5]: -0.209
glycan array binding signal (z-score) [6]: 1.52
glycan array binding signal (z-score) [7]: -0.25
glycan array binding signal (z-score) [8]: -0.087
glycan array binding signal (z-score) [9]: -0.212
glycan array binding signal (z-score) [10]: -0.206
glycan array binding signal (z-score) [11]: -0.233
glycan array binding signal (z-score) [12]: -0.277
glycan array binding signal (z-score) [13]: -0.287
glycan array binding signal (z-score) [14]: -0.233
glycan array binding signal (z-score) [15]: -0.007
glycan array binding signal (z-score) [16]: -0.183
glycan array binding signal (z-score) [17]: -0.208
glycan array binding signal (z-score) [18]: -0.231
glycan array binding signal (z-score) [19]: -0.237
glycan array binding signal (z-score) [20]: -0.247
glycan array binding signal (z-score) [21]: 4.37
glycan array binding signal (z-score) [22]: 4.2
glycan array binding signal (z-score) [23]: 5.59
glycan array binding signal (z-score) [24]: 4.6
glycan array binding signal (z-score) [25]: 6.65
